# Data taken from article PMC7862700, “An all-to-all approach to the identification of sequence-specific readers for epigenetic DNA modifications on cytosine”.
# How the values were obtained:
# Assay in all cases: DAPPL (digital affinity profiling via proximity ligation, sequencing); 10 mM Tris-HCl pH 7.5, 50 mM NaCl, 1 mM DTT, 4% glycerol, room temperature, 30 min; GST-TFs on glutathione beads, 16-mer random dsDNA library, 0.1% formaldehyde crosslink after washing; high values mean tight binding
# Details in all cases: protein: recombinant; tags: N-terminal GST; dsDNA, one strand shown
# [1] = target: T1, FLI1 (Homo sapiens, UniProt Q01543 1-452)
# T1 sequence: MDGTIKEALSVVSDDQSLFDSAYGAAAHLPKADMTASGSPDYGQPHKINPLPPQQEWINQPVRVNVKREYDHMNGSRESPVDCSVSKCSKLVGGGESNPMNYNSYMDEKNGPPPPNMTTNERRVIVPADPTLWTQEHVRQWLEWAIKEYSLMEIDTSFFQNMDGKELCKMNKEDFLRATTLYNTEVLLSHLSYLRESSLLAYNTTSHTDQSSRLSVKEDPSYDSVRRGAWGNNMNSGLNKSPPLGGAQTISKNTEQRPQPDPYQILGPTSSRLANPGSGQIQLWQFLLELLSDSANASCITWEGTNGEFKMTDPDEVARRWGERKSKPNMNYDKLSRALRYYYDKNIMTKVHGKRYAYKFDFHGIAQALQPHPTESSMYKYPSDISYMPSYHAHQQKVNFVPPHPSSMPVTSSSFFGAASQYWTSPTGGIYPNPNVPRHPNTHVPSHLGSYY
# Method in brief: (§1)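 Human transcription factors carrying a GST fusion were produced in yeast, bound to glutathione beads, tagged with DNA barcodes and pooled together with a tag-only sample. Each pool was held with 200 nmole of a random double-stranded 16-mer DNA library in Tris/NaCl/DTT/glycerol buffer for 30 min at room temperature, then washed, crosslinked in 0.1% formaldehyde, proximity-ligated with BsaI/T4 ligase (1 h, 37 °C), PCR-amplified and sequenced on an Illumina NextSeq500. Binding signal is the read frequency of each hexamer for a given factor divided by its frequency in the tag-only sample.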
# [2] = target: T2, ELK1 (Homo sapiens, UniProt P19419 1-428)
# T2 sequence: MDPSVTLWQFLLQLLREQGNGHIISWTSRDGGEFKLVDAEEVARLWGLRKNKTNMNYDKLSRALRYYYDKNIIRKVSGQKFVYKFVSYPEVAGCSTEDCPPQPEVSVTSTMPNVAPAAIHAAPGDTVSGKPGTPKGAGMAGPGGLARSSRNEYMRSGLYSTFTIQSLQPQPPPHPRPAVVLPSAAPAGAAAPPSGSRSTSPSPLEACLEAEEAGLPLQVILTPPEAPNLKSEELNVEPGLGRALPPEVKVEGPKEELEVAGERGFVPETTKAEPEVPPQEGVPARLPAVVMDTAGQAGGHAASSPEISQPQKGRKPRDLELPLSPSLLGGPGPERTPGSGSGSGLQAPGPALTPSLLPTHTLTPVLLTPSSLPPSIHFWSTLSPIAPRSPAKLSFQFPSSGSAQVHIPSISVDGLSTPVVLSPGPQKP
# Method in brief: as §1
# [3] = target: T3, GABPA (Homo sapiens, UniProt Q06546 1-454)
# T3 sequence: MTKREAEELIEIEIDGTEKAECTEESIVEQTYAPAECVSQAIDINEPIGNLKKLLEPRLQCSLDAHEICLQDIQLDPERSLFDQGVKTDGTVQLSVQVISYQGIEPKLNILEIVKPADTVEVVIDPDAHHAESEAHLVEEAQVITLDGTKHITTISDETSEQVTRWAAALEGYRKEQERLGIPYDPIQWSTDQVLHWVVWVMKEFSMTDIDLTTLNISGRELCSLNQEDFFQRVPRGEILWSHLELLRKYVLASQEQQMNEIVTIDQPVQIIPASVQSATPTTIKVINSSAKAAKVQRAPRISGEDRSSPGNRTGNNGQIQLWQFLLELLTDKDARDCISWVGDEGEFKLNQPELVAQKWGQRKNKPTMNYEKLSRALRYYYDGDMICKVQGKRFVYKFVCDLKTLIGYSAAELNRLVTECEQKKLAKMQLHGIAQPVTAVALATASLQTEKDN
# Method in brief: as §1
# [4] = target: T4, ERG (Homo sapiens, UniProt P11308 1-479)
# T4 sequence: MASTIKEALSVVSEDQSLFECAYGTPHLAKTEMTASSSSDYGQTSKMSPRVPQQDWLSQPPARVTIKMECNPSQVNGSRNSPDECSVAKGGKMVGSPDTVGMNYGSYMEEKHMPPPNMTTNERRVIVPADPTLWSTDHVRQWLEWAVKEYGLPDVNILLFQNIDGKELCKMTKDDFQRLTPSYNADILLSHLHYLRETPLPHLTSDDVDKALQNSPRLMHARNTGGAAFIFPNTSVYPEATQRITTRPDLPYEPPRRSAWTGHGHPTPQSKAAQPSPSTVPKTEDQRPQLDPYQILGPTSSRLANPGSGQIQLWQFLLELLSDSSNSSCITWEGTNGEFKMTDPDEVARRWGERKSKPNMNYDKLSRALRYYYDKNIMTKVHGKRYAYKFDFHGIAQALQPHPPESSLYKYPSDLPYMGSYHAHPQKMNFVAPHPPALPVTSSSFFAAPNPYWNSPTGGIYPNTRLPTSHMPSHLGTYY
# Method in brief: as §1
# [5] = target: ELF1 (Homo sapiens, UniProt P32519 1-619)
# Chain of ELF1 (P32519 whole entry): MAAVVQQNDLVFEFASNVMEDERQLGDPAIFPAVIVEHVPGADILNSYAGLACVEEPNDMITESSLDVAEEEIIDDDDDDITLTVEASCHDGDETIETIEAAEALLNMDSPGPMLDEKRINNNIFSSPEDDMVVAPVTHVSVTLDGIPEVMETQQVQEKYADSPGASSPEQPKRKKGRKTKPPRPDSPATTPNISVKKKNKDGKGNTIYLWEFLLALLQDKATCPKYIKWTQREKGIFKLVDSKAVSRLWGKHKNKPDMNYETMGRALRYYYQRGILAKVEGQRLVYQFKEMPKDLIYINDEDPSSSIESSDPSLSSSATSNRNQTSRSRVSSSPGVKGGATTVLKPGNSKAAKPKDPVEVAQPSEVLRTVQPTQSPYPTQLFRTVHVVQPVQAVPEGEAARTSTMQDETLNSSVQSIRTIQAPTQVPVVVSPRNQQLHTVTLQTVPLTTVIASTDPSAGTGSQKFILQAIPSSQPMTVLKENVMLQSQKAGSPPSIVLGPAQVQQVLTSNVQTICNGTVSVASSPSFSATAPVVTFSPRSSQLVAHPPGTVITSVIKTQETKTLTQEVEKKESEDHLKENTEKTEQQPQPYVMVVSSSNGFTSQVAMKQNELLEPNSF
# Method in brief: as §1
# [6] = target: T5, EHF (Homo sapiens, UniProt Q9NZC4 1-300)
# T5 sequence: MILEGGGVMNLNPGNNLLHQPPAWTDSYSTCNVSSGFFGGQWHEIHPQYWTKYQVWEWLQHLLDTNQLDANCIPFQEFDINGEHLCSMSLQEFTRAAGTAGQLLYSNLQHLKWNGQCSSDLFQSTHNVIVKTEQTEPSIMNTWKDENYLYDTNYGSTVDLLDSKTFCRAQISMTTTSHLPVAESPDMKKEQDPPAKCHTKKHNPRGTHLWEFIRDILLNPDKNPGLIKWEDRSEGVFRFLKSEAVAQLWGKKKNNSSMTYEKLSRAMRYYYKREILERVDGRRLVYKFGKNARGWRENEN
# Method in brief: as §1
# [7] = target: SPI1 (Homo sapiens, UniProt P17947 1-270)
# Method in brief: as §1
# [8] = target: SPIB (Homo sapiens, UniProt Q01892 1-262)
# Chain of SPIB (Q01892 whole entry): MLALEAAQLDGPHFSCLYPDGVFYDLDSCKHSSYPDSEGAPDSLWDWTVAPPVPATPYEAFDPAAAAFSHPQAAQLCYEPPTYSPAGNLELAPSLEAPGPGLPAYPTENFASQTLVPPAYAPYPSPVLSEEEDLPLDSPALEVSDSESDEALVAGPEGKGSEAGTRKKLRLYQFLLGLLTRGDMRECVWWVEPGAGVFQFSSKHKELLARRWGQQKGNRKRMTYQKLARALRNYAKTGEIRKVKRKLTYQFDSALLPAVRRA
# Method in brief: as §1
# [9] = target: T6, ELK3 (Homo sapiens, UniProt P41970 1-407)
# T6 sequence: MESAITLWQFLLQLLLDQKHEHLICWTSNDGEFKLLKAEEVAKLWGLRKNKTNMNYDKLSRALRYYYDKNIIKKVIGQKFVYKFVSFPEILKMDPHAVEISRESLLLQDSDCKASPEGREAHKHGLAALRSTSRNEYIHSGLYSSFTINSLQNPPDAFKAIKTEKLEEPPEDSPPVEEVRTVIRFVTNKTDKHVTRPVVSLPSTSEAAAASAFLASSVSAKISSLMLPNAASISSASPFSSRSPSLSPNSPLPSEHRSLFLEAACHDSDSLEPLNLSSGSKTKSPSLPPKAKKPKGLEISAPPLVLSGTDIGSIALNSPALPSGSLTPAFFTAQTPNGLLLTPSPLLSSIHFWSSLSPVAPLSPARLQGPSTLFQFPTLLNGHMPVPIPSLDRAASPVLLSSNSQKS
# Method in brief: as §1
sequence,measurement,setting,value
TTGATC,binding signal,[1],"1.21 fold enrichment (6-mer frequency, TF over GST control)"
same,binding signal,[2],"1.22 fold enrichment (6-mer frequency, TF over GST control)"
same,binding signal,[3],"1.21 fold enrichment (6-mer frequency, TF over GST control)"
same,binding signal,[4],"1.19 fold enrichment (6-mer frequency, TF over GST control)"
same,binding signal,[5],"1.21 fold enrichment (6-mer frequency, TF over GST control)"
same,binding signal,[6],"1.12 fold enrichment (6-mer frequency, TF over GST control)"
same,binding signal,[7],"1.23 fold enrichment (6-mer frequency, TF over GST control)"
same,binding signal,[8],"1.3 fold enrichment (6-mer frequency, TF over GST control)"
same,binding signal,[9],"1.26 fold enrichment (6-mer frequency, TF over GST control)"
